Assay results: PubChem BioAssay
For part of these data: Potency and affinity values are given separately. Calls of active or inactive are those of the source. Unless noted, the rule behind the calls is not given here.

Key:
[1] = antimalarial activity against Dd2 strain (AID 2302;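 active = growth inhibition above 50% at the single 2 µM test dose, taken to imply half-maximal potency below 2 µM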;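 note: 0% = DMSO untreated growth and 100% = chloroquine plus artemisinin killed control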); conditions: P. falciparum Dd2 in RBCs, LDH growth readout, 72 h; at 2 µM; active compounds read high
[2] = target: L-lactate dehydrogenase (Plasmodium falciparum (isolate CDC / Honduras)) (UniProt Q27743); experiment: PfLDH activity inhibition – cell lysate, 3D7 strain, counter-screen for P. falciparum growth inhibition project (AID 2304);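 note: 0% = vehicle and 100% = reference inhibitor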; conditions: P. falciparum 3D7 crude extract, LDH APAD/NBT absorbance; at 2 µM; active compounds read high
[3] = inhibition of 3D7 malaria parasite growth – strain 3D7 (AID 2306);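 note: 0% = DMSO wells and 100% = chloroquine plus artemisinin control wells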; conditions: P. falciparum 3D7 erythrocytic growth, LDH absorbance, 72 h; at 2 µM; active compounds read high
[4] = target: Calcium-dependent protein kinase 1 (Plasmodium falciparum (isolate 3D7)) (UniProt P62344); experiment: PfCDPK1 kinase inhibitors, biochemical, TCAMS library (AID 1159585; cut-off not given, nearly all actives have IC50 up to about 0.98 µM;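 note: inhibitors leave more ATP so luminescence rises with inhibition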); conditions: recombinant PfCDPK1, Kinase-Glo ATP depletion luminescence
[5] = target: Plasmodium falciparum protein kinase 6 (PK6, PF3D7_1337100) (UniProt Q8IDW1); experiment: PfPK6 kinase inhibitors, biochemical, TCAMS library (AID 1159586); conditions: recombinant PfPK6, Kinase-Glo ATP depletion luminescence
[6] = target: Protein kinase 7 (PK7), Plasmodium falciparum 3D7 (PF3D7_0213400) (UniProt Q7YTF7); experiment: inhibition of Plasmodium PK7 catalytic activity – biochemical, TCAMS antimalarial set, Kinase-Glo luminescence (AID 1159587); conditions: recombinant PfPK7, Kinase-Glo ATP depletion luminescence
[7] = target: Calcium-dependent protein kinase 4 (Plasmodium falciparum (isolate 3D7)) (UniProt Q8IBS5); experiment: PfCDPK4 kinase inhibitors, biochemical, TCAMS library (AID 1159588; cut-off not given, nearly all actives have IC50 up to about 0.91 µM); conditions: recombinant PfCDPK4, Kinase-Glo ATP depletion luminescence
Chain of Calcium-dependent protein kinase 4 (Plasmodium falciparum (isolate 3D7)) (Q8IBS5 whole entry, looked up): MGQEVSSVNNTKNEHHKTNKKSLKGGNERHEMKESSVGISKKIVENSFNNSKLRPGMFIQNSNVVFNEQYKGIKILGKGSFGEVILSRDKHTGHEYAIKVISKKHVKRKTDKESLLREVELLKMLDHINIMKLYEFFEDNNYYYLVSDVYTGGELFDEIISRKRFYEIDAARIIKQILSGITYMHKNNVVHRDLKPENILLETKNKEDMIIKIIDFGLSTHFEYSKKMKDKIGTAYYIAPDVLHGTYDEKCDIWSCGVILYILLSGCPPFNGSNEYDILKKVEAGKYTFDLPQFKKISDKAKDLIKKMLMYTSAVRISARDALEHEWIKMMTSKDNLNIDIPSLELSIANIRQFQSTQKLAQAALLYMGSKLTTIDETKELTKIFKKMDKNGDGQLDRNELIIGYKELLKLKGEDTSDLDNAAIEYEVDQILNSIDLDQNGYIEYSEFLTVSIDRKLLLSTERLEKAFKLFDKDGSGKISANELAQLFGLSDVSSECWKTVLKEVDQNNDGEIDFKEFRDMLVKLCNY

Chain of Calcium-dependent protein kinase 1 (Plasmodium falciparum (isolate 3D7)) (P62344 whole entry, looked up): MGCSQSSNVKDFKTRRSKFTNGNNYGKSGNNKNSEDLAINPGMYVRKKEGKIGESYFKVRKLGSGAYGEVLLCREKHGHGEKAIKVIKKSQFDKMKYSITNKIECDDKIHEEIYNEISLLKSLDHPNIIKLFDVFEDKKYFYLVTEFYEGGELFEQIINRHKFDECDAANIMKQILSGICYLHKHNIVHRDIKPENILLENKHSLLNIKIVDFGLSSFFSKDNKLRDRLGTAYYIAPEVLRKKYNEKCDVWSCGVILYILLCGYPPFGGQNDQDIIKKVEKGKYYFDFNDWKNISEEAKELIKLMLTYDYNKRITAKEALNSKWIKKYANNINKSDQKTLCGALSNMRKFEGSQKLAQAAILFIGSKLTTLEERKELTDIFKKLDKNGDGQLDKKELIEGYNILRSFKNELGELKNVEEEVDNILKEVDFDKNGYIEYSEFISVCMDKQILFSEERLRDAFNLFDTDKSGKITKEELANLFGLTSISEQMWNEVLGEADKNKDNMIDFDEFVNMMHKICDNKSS
Chain of Protein kinase 7 (PK7), Plasmodium falciparum 3D7 (PF3D7_0213400) (Q7YTF7 1-343): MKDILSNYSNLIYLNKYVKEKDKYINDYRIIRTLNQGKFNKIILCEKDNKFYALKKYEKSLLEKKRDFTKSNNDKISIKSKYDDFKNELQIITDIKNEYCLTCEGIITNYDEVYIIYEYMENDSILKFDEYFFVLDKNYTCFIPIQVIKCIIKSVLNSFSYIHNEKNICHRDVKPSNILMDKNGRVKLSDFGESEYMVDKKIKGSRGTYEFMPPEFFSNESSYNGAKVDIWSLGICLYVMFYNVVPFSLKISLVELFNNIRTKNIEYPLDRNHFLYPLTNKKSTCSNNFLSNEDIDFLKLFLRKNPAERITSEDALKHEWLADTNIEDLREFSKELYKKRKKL
Chain of Plasmodium falciparum protein kinase 6 (PK6, PF3D7_1337100) (Q8IDW1 1-305): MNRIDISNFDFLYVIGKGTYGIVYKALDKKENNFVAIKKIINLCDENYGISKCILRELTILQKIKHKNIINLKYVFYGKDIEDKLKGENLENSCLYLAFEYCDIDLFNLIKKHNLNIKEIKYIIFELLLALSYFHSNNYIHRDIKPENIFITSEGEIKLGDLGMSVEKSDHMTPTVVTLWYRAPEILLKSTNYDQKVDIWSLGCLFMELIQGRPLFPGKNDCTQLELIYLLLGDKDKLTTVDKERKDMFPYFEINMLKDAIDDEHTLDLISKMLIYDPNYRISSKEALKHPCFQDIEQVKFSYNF
Chain of L-lactate dehydrogenase (Plasmodium falciparum (isolate CDC / Honduras)) (Q27743 whole entry, looked up): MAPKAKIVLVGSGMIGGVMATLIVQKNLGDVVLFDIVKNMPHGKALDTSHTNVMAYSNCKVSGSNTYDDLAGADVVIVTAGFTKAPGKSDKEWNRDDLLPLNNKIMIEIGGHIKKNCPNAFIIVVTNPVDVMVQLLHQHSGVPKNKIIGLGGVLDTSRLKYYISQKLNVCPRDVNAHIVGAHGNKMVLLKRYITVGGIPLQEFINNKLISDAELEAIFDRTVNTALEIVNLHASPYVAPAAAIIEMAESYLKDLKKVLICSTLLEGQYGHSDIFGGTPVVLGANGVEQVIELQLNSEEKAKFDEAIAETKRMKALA

CC(C)(C)c1ccc(-c2nc3c(ccc4nc(N)nc(N)c43)[nH]2)cc1
active: growth inhibition [1] 101% | growth inhibition [3] 100%
inactive: inhibition [2] 1% | outcome [4] | outcome [5] | outcome [6] | outcome [7]

Cc1nc(C)c(-c2ccc(Oc3ccc(OC(F)(F)F)cc3)cc2)c(OC(=O)c2ccccc2)c1Cl
inactive: inhibition [2] 2% | outcome [4] | outcome [5] | outcome [6] | outcome [7]
active: growth inhibition [1] 97% | growth inhibition [3] 97%

CCn1c(O)c(N=NC(=S)N2CCCC2)c2ccccc21
inactive: growth inhibition [1] 9% | inhibition [2] 4% | outcome [4] | outcome [5] | outcome [6] | outcome [7]
active: growth inhibition [3] 91%

NC(N)=NC(=O)Nc1ccc(Cl)c([N+](=O)[O-])c1
active: growth inhibition [3] 97%
inactive: growth inhibition [1] 9% | inhibition [2] -8% | outcome [4] | outcome [5] | outcome [6] | outcome [7]

COc1ccccc1-c1nc2c(ccc3nc(N)nc(N)c32)[nH]1
active: growth inhibition [1] 93% | growth inhibition [3] 101%
inactive: inhibition [2] 2% | outcome [4] | outcome [5] | outcome [6] | outcome [7]

CCC(=C(CC)c1ccc(O)c(CNC2CCCCC2)c1)c1ccc(O)c(CNC2CCCCC2)c1
inactive: inhibition [2] -1% | outcome [4] | outcome [5] | outcome [6] | outcome [7]
active: growth inhibition [1] 100% | growth inhibition [3] 100%

Cc1[nH]c(C)c(-c2ccc(Oc3ccccc3)cc2)c(=O)c1Br
inactive: inhibition [2] 1% | outcome [4] | outcome [5] | outcome [6] | outcome [7]
active: growth inhibition [1] 97% | growth inhibition [3] 96%

Nc1ncc(-c2ccc(Br)cc2)c(N)n1
inactive: growth inhibition [1] 0% | inhibition [2] 0% | outcome [4] | outcome [5] | outcome [6] | outcome [7]
active: growth inhibition [3] 89%

CN(C)S(=O)(=O)n1ncc2c3c(N)nc(N)nc3ccc21
inactive: growth inhibition [1] 0% | inhibition [2] -4% | outcome [4] | outcome [5] | outcome [6] | outcome [7]
active: growth inhibition [3] 96%

Cc1nc(NCc2ccccc2)cc(Nc2cc(NCc3ccccc3)nc(C)n2)n1
inactive: growth inhibition [1] 32% | inhibition [2] 8% | outcome [4] | outcome [5] | outcome [6] | outcome [7]
active: growth inhibition [3] 90%

Cc1[nH]c(C)c(-c2ccc(Oc3ccc(C(F)(F)F)cc3)cc2)c(=O)c1Br
active: growth inhibition [1] 97% | growth inhibition [3] 97%
inactive: inhibition [2] -8% | outcome [4] | outcome [5] | outcome [6] | outcome [7]

Cc1cc(=O)c(-c2ccc(S(=O)(=O)c3ccc(Cl)cc3)cc2)c(C)[nH]1
inactive: inhibition [2] 4% | outcome [4] | outcome [5] | outcome [6] | outcome [7]
active: growth inhibition [1] 80% | growth inhibition [3] 92%

COc1cc(Cc2cnc(N)nc2N)cc(OCCCC(=O)O)c1OC
active: growth inhibition [3] 84%
inactive: growth inhibition [1] -3% | inhibition [2] 3% | outcome [4] | outcome [5] | outcome [6] | outcome [7]

O=C(NCCCCN1CCN(c2nsc3ccccc23)CC1)c1ccccc1C(=O)NCCCCN1CCN(c2nsc3ccccc23)CC1
active: growth inhibition [3] 100%
inactive: growth inhibition [1] 22% | inhibition [2] -8% | outcome [4] | outcome [5] | outcome [6] | outcome [7]

COCCOCCOCCn1ccc2c3c(N)nc(N)nc3ccc21
active: growth inhibition [3] 97%
inactive: growth inhibition [1] 0% | inhibition [2] -10% | outcome [4] | outcome [5] | outcome [6] | outcome [7]

CCOC(=O)c1nc2ccc(SC3CCCCC3)cn2c1Br
inactive: growth inhibition [1] 3% | inhibition [2] 3% | outcome [4] | outcome [5] | outcome [6] | outcome [7]
active: growth inhibition [3] 86%

COc1ccc2c(CNCCCCCCNCc3c(OC)ccc4cc(OC)ccc34)c(OC)ccc2c1
active: growth inhibition [1] 79% | growth inhibition [3] 101%
inactive: inhibition [2] -7% | outcome [4] | outcome [5] | outcome [6] | outcome [7]

CCN(CC)CCNc1cc(C)nc(/N=C(\N)Nc2ccc(Cl)cc2)n1
active: growth inhibition [3] 101%
inactive: growth inhibition [1] 0% | inhibition [2] 3% | outcome [4] | outcome [5] | outcome [6] | outcome [7]

CN(Cc1cnc2nc(N)nc(N)c2n1)c1ccc(C(=O)N[C@H](CCC(=O)OC(C)(C)C)C(=O)N[C@@H](CCC(=O)OC(C)(C)C)C(=O)OC(C)(C)C)cc1
active: growth inhibition [3] 85%
inactive: growth inhibition [1] 1% | inhibition [2] -6% | outcome [4] | outcome [5] | outcome [6] | outcome [7]

CN1CCN(c2ccc3nc(-c4ccc5nc(-c6ccc([N+](=O)[O-])c(N)c6)[nH]c5c4)[nH]c3c2)CC1
inactive: inhibition [2] -7% | outcome [4] | outcome [5] | outcome [6] | outcome [7]
active: growth inhibition [1] 101% | growth inhibition [3] 100%

COc1ccc2nc3cc(Cl)ccc3c(Nc3ccc(Oc4ccc(Nc5c6ccc(Cl)cc6nc6ccc(OC)cc56)cc4)cc3)c2c1
inactive: inhibition [2] 7% | outcome [4] | outcome [5] | outcome [6] | outcome [7]
active: growth inhibition [1] 93% | growth inhibition [3] 86%
